# Assay outcomes as filed in PubChem BioAssay.
# Only a selection was taken, and hits are over-represented in it overall.
# GoLoco inh red: qHTS Assay for Inhibitors of RGS12 GoLoco Motif Activity (Red Fluorophore); AID 880, 2007; Gai1:RGS12 GoLoco peptide FP, rhodamine, 10 min; hit rate 0.44% among 230,000; Potency, µM (highest dose often 61.6 µM), inactives show top-dose activity, negative = inhibition, hits mostly inhibitors; Guanine nucleotide-binding protein G(i) subunit alpha-1 (Homo sapiens), P63096; active = well fitted inhibition curve with a large enough effect, not every such curve was filed as active; inactive = no such curve, though single readings can be large or run the other way; note: potency is the fitted concentration of half-maximal effect; % is set by controls: 0 for no effect and ±100 for the full control effect; nearly all actives have a fitted effect of over 30% in size
# MLL CXXC-DNA inh: qHTS Fluorescence Polarization Assay for Inhibitors of MLL CXXC domain - DNA interaction; MLL-CXXC / FITC-HOXA9 DNA fluorescence polarization; Potency, µM (highest dose often 115 µM), for the others: at the top dose activity change, negative = inhibition, hits mostly inhibitors; hit rate 0.037% among 290,000; AID 2662, 2010; active = well fitted inhibition curve with a large enough effect in the polarisation, with a control signal flat, not every such curve was filed as active; inconclusive = small, poorly fitted or top-dose-only effect, or effect the other way, or a change in a side signal; inactive = no such curve, though single readings can be large or run the other way; the % refers to the polarisation; note: potency is the fitted concentration of half-maximal effect
#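 Purified MLL-CXXC (added from a 7 uM solution) was preincubated 5 min at ambient with pinned compounds in 50 mM Tris-HCl pH 7.5, 50 mM NaCl, 1 mM DTT, 0.05% BSA. Fluorescein-labeled HOX-A9 DNA (50 nM solution) followed, 30 min, then polarization read.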
# Menin MLL FP TR: qHTS Assay for Inhibitors Targeting the Menin-MLL Interaction in MLL Related Leukemias: Competition With Texas Red Labeled MLL-derived Mutant Peptide | Menin + Texas Red MLL mutant peptide, fluorescence polarization | hit rate 0.23% among 270,000 | O00255 | Potency, µM (doses to about 61.6 µM), for inactives: at the top dose FP activity change, negative = inhibition, hits mostly inhibitors; active = well fitted inhibition curve with a large enough effect in the polarisation, with a control signal flat, not every such curve was filed as active; inconclusive = small, poorly fitted or top-dose-only effect, or effect the other way, or a change in a side signal; inactive = no such curve, though single readings can be large or run the other way; the % refers to the polarisation; note: potency is the fitted concentration of half-maximal effect; % of control where 0% means no effect
# Target sequence (O00255 whole entry, looked up): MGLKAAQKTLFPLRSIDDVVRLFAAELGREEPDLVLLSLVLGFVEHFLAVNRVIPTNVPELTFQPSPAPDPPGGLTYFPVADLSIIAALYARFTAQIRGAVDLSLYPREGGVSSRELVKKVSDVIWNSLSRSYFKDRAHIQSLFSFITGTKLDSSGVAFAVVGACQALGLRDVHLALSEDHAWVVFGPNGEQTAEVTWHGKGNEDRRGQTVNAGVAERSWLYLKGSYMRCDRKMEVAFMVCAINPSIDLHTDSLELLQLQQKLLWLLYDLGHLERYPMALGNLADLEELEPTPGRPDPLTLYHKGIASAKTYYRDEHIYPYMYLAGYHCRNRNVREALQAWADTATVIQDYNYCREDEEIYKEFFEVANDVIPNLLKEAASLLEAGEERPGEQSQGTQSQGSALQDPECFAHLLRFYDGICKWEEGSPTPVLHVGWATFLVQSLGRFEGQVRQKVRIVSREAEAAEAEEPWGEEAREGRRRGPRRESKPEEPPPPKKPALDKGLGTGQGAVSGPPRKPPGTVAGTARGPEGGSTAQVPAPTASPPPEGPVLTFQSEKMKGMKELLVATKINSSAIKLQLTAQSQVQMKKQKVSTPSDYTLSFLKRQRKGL
# Menin MLL FP FL: qHTS Assay for Inhibitors Targeting the Menin-MLL Interaction in MLL Related Leukemias: Competition With Fluorescein Labeled MLL-derived Peptide | Fluorescence polarization, fluorescein-MLL peptide displacement from menin | FP activity change, % at 61.4 µM | 290,000 tested, under 10 active | AID 1766, 2009; active = well fitted curve in the direction sought with a large enough effect in the polarisation, not every such curve was filed as active; inconclusive = small, poorly fitted or top-dose-only effect, or effect the other way, or a change in a side signal; inactive = no such curve, though single readings can be large or run the other way; the % refers to the polarisation; note: % of control where 0% means no effect
# MLL CXXC Fl: qHTS Fluorescence Polarization (FP) Assay for Inhibitors of MLL CXXC domain - DNA interaction: Fluorescein FP | shares compounds with MLL CXXC-DNA inh | Potency, µM (series often up to 345 µM), without a hit: at the top dose activity change, negative = inhibition, hits mostly inhibitors | hit rate 70% among 200 | AID 624160, 2012 | MLL CXXC-DNA binding, fluorescein FP; note: potency is the fitted concentration of half-maximal effect; nearly all actives have a fitted effect of over 80% in size
# MLL CXXC FP-TR: qHTS Fluorescence Polarization (FP) Assay for Inhibitors of MLL CXXC domain - DNA interaction: Texas Red FP; shares compounds with MLL CXXC-DNA inh; MLL CXXC-DNA binding, Texas Red fluorescence polarization; Potency, µM (series often up to 345 µM), inactives show at the top dose activity change, negative = inhibition, hits mostly inhibitors; hit rate 40% among 200; AID 624161, 2012; note: potency is the fitted concentration of half-maximal effect; % is set by controls: 0 for no effect and ±100 for the full control effect; nearly all actives have a fitted effect of over 75% in size
# MLL CXXC HTRF: qHTS Fluorescence Polarization (FP) Assay for Inhibitors of MLL CXXC domain - DNA interaction: HTRF Assay. Potency, µM (titrated, usually from 172 µM), without a hit: at the highest dose activity change, negative = inhibition, usual class: inhibitors. shares compounds with MLL CXXC-DNA inh. hit rate 30% among 210. MLL CXXC-DNA binding, HTRF, biochemical; note: % is set by controls: 0 for no effect and ±100 for the full control effect; nearly all actives have a fitted effect of over 80% in size
# * marks the source's active call; other numbers are inactive results; ? = inconclusive; · = no result shown; [ ] = remark or other dose. Unless noted, calls come from the whole dose curve; as a rule, active = well fitted inhibition curve with a large enough effect; inconclusive = small, poorly fitted or top-dose-only effect; inactive = no such curve, though single readings can be large or run the other way.
SMILES,GoLoco inh red,MLL CXXC-DNA inh,Menin MLL FP TR,Menin MLL FP FL,MLL CXXC Fl,MLL CXXC FP-TR,MLL CXXC HTRF
COc1ccc2c(c1OC)C(=O)OC2c1c(O)n(Cc2ccc(F)cc2)c(=O)[nH]c1=O (centres undefined),5%,13µM*,50%,8,25µM*,113µM*,97µM*
CCC1(CCSC(=N)N)C(=O)NC(=O)NC1=O,8%[14.2 µM],·,·,·,·,·,·
Nc1ccc(S(=O)(=O)c2ccc(NCN3C(=O)NC(=O)C(=O)C3=O)cc2)cc1,8%[14.2 µM],·,·,·,·,·,·
O=C(O)CCC(=O)NCCC1=c2ccccc2=N/C1=C\c1c(O)n(Cc2ccc(F)cc2)c(=S)[nH]c1=O,21%,20µM*,·,22,22µM*,56µM*,15µM*
Nc1ccc2ccccc2c1,5%,·,·,·,·,·,·
CC[C@@H](CO)NC(=O)[C@@H]1C=C2c3cccc4[nH]cc(c34)C[C@H]2N(C)C1,8%,·,9%,?,-16%,8%,31%
C[n+]1c2cc(N)ccc2cc2ccc(N)cc21,-42%,?,-9%,?,0.63µM*,142µM*,97µM*
O=C1NC(=O)C(=Cc2cn(CCOc3ccc4c(c3)OCO4)c3ccccc23)C(=O)N1,109%,35µM*,-11%,?,159µM*,?,-10%
O=c1[nH]c(=O)n(Cc2ccc(F)cc2)c(O)c1C=NCc1cccnc1,-6%,2%,3%,-1,·,·,·
